# Experimental data: PubChem BioAssay AID1159580 (chemical genetic matrix, 2015)
# Out of some 5,500 compounds screened, about 2,000 (36%) were called active. Not shown: some 18% with an inconclusive outcome. This is one part of the list. Unmarked numbers belong to inactive results. No stated cut-off is given here; in the data, active means normalized growth mostly below about 0.91 (no sharp cut-off); inconclusive means no clear call, values can overlap the other calls; inactive means mostly above about 0.92.
# Test: chemical genetic growth profiling, strain panel (AID 1159580);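 further: tested at 20 µM; growth read once vehicle control cultures reached saturation at 30 °C; 1 = growth at the plate median or of vehicle wells; lower values mean less growth of the strain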
# Settings: growth OD
# [1] = S. cerevisiae deletion strains, locus YGR078C, strain PAC10, active compounds read low
# [2] = S. cerevisiae deletion strains, locus YMR307W, strain GAS1, active compounds read low
# [3] = S. cerevisiae deletion strains, locus YNL153C, strain GIM3, active compounds read low
# [4] = S. cerevisiae deletion strains, locus YNL322C, strain KRE1, active compounds read low
# [5] = S. cerevisiae deletion strains, locus YPL055C, strain LGE1, active compounds read low
# [6] = S. cerevisiae deletion strains, locus YPL241C, strain CIN2, active compounds read low
# [7] = S. cerevisiae deletion strains, locus YAL013W, strain DEP1, active compounds read low
# [8] = S. cerevisiae deletion strains, locus YBR229C, strain ROT2, active compounds read low
# [9] = S. cerevisiae deletion strains, locus YCL061C, strain MRC1, active compounds read low
# [10] = S. cerevisiae deletion strains, locus YDL101C, strain DUN1, active compounds read low
# [11] = S. cerevisiae deletion strains, locus YDR150W, strain NUM1, active compounds read low
# [12] = S. cerevisiae deletion strains, locus YEL061C, strain CIN8, active compounds read low
# [13] = S. cerevisiae deletion strains, locus YHR030C, strain SLT2, active compounds read low
# [14] = S. cerevisiae deletion strains, locus YHR087W, strain rtc3, active compounds read low
# [15] = S. cerevisiae deletion strains, locus YJR043C, strain POL32, active compounds read low
# [16] = S. cerevisiae deletion strains, locus YJR075W, strain HOC1, active compounds read low
# [17] = S. cerevisiae deletion strains, locus YKL190W, strain CNB1, active compounds read low
# [18] = S. cerevisiae deletion strains, locus YLR039C, strain RIC1, active compounds read low
# [19] = S. cerevisiae deletion strains, locus YLR058C, strain SHM2 (second series), active compounds read low
# [20] = S. cerevisiae deletion strains, locus YLR085C, strain ARP6, active compounds read low
# [21] = S. cerevisiae deletion strains, locus YLR262C, strain YPT6, active compounds read low
# [22] = S. cerevisiae deletion strains, locus YML094W, strain GIM5, active compounds read low
# [23] = S. cerevisiae deletion strains, locus YMR219W, strain ESC1, active compounds read low
# [24] = S. cerevisiae deletion strains, locus YMR263W, strain SAP30, active compounds read low
# [25] = S. cerevisiae deletion strains, locus YNL298W, strain CLA4 (second series), active compounds read low
# [26] = S. cerevisiae deletion strains, locus YNR030W, strain Alg12, active compounds read low
# [27] = S. cerevisiae deletion strains, locus YPR135W, strain CTF4, active compounds read low
smiles,measurement,setting,value
OCc1cnc[nH]1,normalized growth,"S. cerevisiae deletion strains, locus YAL040C, strain CLN3, active compounds read low",0.98
same,normalized growth,"S. cerevisiae deletion strains, locus YCL061C, strain MRC1 (second series), active compounds read low",1
same,normalized growth,"S. cerevisiae deletion strains, locus YDR363W, strain ESC2, active compounds read low",1.01
same,normalized growth,"S. cerevisiae deletion strains, locus YER002W, strain NOP16, active compounds read low",1.03
same,normalized growth,[1],1.01
same,normalized growth,"S. cerevisiae deletion strains, locus YGR229C, strain SMI1, active compounds read low",0.987
same,normalized growth,[2],1
same,normalized growth,[3],1.05
same,normalized growth,"S. cerevisiae deletion strains, locus YNL175C, strain NOP13, active compounds read low",1.02
same,normalized growth,"S. cerevisiae deletion strains, locus YNL197C, strain WHI3, active compounds read low",1.01
same,normalized growth,"S. cerevisiae deletion strains, locus YNL224C, strain SQS1, active compounds read low",1.01
same,normalized growth,[4],1
same,normalized growth,"S. cerevisiae deletion strains, locus YOR083W, strain WHI5 (second series), active compounds read low",0.989
same,normalized growth,[5],1.01
same,normalized growth,[6],1.01
N#Cc1c(F)cccc1Oc1ccc(F)cc1,normalized growth,[7],0.999
same,normalized growth,[8],0.957
same,normalized growth,[9],1.01
same,normalized growth,[10],0.98
same,normalized growth,"S. cerevisiae deletion strains, locus YDL134C, strain PPH21, active compounds read low",0.986
same,normalized growth,[11],0.941
same,normalized growth,[12],0.966
same,normalized growth,[1],0.971
same,normalized growth,[13],0.848
same,normalized growth,[14],0.948
same,normalized growth,[15],0.999
same,normalized growth,[16],0.946
same,normalized growth,[17],0.972
same,normalized growth,[18],0.851
same,normalized growth,[19],0.979
same,normalized growth,[20],0.941
same,normalized growth,[21],0.907
same,normalized growth,[22],0.97
same,normalized growth,[23],0.971
same,normalized growth,[24],0.998
same,normalized growth,[2],0.891
same,normalized growth,[3],0.991
same,normalized growth,[25],0.928
same,normalized growth,[4],0.962
same,normalized growth,[26],0.986
same,normalized growth,[5],0.956
same,normalized growth,[6],0.978
same,normalized growth,[27],0.905
N#Cc1ncc(C(F)(F)F)cc1Oc1ccc(Cl)cc1,normalized growth,[7],0.921 (active)
same,normalized growth,[8],0.789 (active)
same,normalized growth,[9],0.898 (active)
same,normalized growth,[10],0.868 (active)
same,normalized growth,[11],0.799 (active)
same,normalized growth,[12],0.903 (active)
same,normalized growth,[1],0.708 (active)
same,normalized growth,[13],0.843
same,normalized growth,[14],0.745 (active)
same,normalized growth,[15],0.911 (active)
same,normalized growth,[16],0.594 (active)
same,normalized growth,[17],0.842 (active)
same,normalized growth,[18],0.694 (active)
same,normalized growth,[19],0.829 (active)
same,normalized growth,[20],0.595 (active)
same,normalized growth,[21],0.658 (active)
same,normalized growth,[22],0.907
same,normalized growth,[23],0.814 (active)
same,normalized growth,[24],0.913
same,normalized growth,[2],1.01
same,normalized growth,[3],0.892 (active)
same,normalized growth,[25],0.709 (active)
same,normalized growth,[4],0.849 (active)
same,normalized growth,[26],0.737 (active)
same,normalized growth,[5],0.751 (active)
same,normalized growth,[6],0.844 (active)
same,normalized growth,[27],0.889
same,normalized growth,"S. cerevisiae strains, strain wild type, active compounds read low",0.851 (active)
